41 compounds from PubChem BioAssay AID720706 (Broad Institute, 2013) can be followed below.

“And” between values parts separate entries of the source, which are not always exact repeats. Equal values may be shown once. Out of some 350,000 compounds screened, about 5,500 (1.6%) were called active.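 The calls were made as follows: active = significant combined selectivity score with lowered wild-type GFP, culture density cut under 30%, mutant RFP and density less affected; inactive = any of these conditions unmet.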 What follows is part of a selection rich in actives, with near analogues and random picks from the rest.

This assay in a line: GFP drop in mixed WT/humanized-ribosome E. coli culture – GFP/RFP fluorescence, OD600, single point, bacterial rRNA inhibitor project, primary screen (AID 720706). The settings on record: E. coli WT GFP vs humanized-ribosome RFP mutants, 24 h; GFP signal change (wild-type ribosome): stronger effect = lower value, DMSO median 0, no signal -100; OD600 change: measured here: OD600 growth, DMSO median 0, no signal -100; RFP signal change: measured here: RFP humanized mutant strains, DMSO median 0, no signal -100, concentration not given here.
Turning to `O=C(/C=C/c1ccc(Cl)cc1)N1CCN(c2ccccc2[N+](=O)[O-])CC1`, the GFP signal change (wild-type ribosome) is -31% (inactive), the OD600 change is -42.6% and the RFP signal change is -26.6%.
In the same order, the values of `Cc1ccc(S(=O)(=O)N[C@H]2CC[C@@H](CC(=O)NCCCN(C)C)O[C@H]2CO)cc1` are 4.5% (inactive), 5.89% and -1.14%.
In the same order, the values of `CC(C)C#Cc1ccc([C@H]2[C@@H](CO)N3CCCCN(C(=O)Nc4ccccc4)C[C@H]23)cc1` are -26% (inactive), -29.6% and 1.8%.
In the same order, the values of `O=C(NC1CCN(C(=S)Nc2ccc(Cl)cc2)CC1)C1CCCCC1` are 6.47% (inactive), 11.2% and 0.251%.
For `O=[N+]([O-])c1cccc(/C([O-])=C(/C(=S)Nc2ccccc2F)[n+]2ccccc2)c1`, the GFP signal change (wild-type ribosome) is 4.97% (inactive), the OD600 change was 13.1% and the RFP signal change worked out at 6.65%.
In the same order, the values of `CCCC#Cc1ccc([C@@H]2[C@@H](CO)N3C(=O)CN(C(=O)Nc4ccc(F)cc4)C[C@@H]23)cc1` are -0.84% (inactive), -38.9% and 19.5%.
In the same order, the values of `COc1ccccc1Oc1nc(-c2cccnc2)nc2ccccc12` are -34.3% (active), -23.4% and -3.61%.
In the same order, the values of `CCC(=O)Nc1ccc2c(c1)OC[C@@H](C)N(CC1CC1)C[C@H](C)[C@H](OC)CN(C)C2=O` are 1.22% (inactive), -0.6% and -0.045%.
Take `CN(C)C(=O)c1cccc(-c2ccc(C3[C@H]4CNC[C@@H]3N4C(=O)Nc3ccccc3F)cc2)c1` (stereo partly drawn): the GFP signal change (wild-type ribosome) is 0.866% (inactive) and 2.44% (inactive); the OD600 change is -5.13% and 4.05%; the RFP signal change is -2.14% and 0.208%.
For `C[C@@H]1CN([C@H](C)CO)C(=O)c2cc(NC(=O)C3CCCCC3)ccc2O[C@@H](C)CCCCO[C@H]1CN(C)S(C)(=O)=O`, the GFP signal change (wild-type ribosome) is -1.08% (inactive), the OD600 change was determined as 0.309% and the RFP signal change was -2.76%.
In the same order, the values of `O=C(CCc1ccccc1)Nc1ncc([N+](=O)[O-])s1` are -42.5% (active), -20.7% and 2.67%.
In the same order, the values of `O=S(=O)(NC1CC2CCC1C2)c1ccc(Cl)cc1` (stereo not drawn) are 3.91% (inactive), -2.44% and -1.19%.
In the case of `FC(F)(F)Oc1ccc(NC(=S)NCc2ccccc2)cc1`, the GFP signal change (wild-type ribosome) was -56.8% (inactive), the OD600 change is -77.1% and the RFP signal change came to -19.9%.
As for `C[C@H](O)C#Cc1ccc([C@H]2[C@H](CO)N3CCCCN(C(=O)c4ccc(F)cc4)C[C@@H]23)cc1`, the GFP signal change (wild-type ribosome) is 4.08% (inactive), the OD600 change was found to be 14.8% and the RFP signal change is 0.514%.
In the same order, the values of `O=C(NNC(=O)C1C2CCC(C2)C1C(=O)O)c1ccc(Cl)cc1` (stereo not drawn) are 1.61% (inactive), 3.63% and -0.52%.
In the case of `Cc1c(C(=O)NCC2CCCO2)sc2nc(-c3ccccc3)cn12` (stereo not drawn), the GFP signal change (wild-type ribosome) was -4.79% (inactive), the OD600 change came out at -21.2% and the RFP signal change is -7.98%.
Take `CC[C@H](NC(=O)[C@H](Cc1ccccc1)NC(=O)[C@H]1O[C@@H](n2cnc3c(=O)[nH]c(N)nc32)[C@H](O)[C@@H]1O)c1ccccc1`: the GFP signal change (wild-type ribosome) is 13.7% (inactive), the OD600 change came to 14.1% and the RFP signal change amounted to 2.61%.
In the same order, the values of `COc1cccc(/C=C/C(=O)Nc2ccc3c(c2)OCCO3)c1` are -29.5% (active), -2.39% and 4.27%.
In the same order, the values of `Cc1nc2ccc(NC(=O)C3CCCCC3)cc2s1` are -1.32% (inactive), -0.83% and -0.607%.
As to `CC(CC(=O)O)C(=O)c1ccc(Cl)c([N+](=O)[O-])c1` (stereo not drawn), the GFP signal change (wild-type ribosome) is 10.7% (inactive), the OD600 change stood at 9.82% and the RFP signal change turned out to be -3.76%.
As for `C[C@@H]1CCCCO[C@H](CN(C)C)[C@H](C)CN([C@@H](C)CO)C(=O)c2cc(NS(=O)(=O)c3cn(C)cn3)ccc2O1`, the GFP signal change (wild-type ribosome) was 3.31% (inactive), the OD600 change is 6.19% and the RFP signal change was -1.01%.
In the same order, the values of `Cn1c(SCC(=O)N2CCCCC2)nc2c(c1=O)SCC2` are 5.14% (inactive), -0.579% and -0.99%.
In the same order, the values of `C=CCOC(=O)N1CCC2CC1c1cc(-c3ccc(OC)cc3)ccc12` (stereo not drawn) are 3.93% (inactive), 0.963% and -4.99%.
In the same order, the values of `CCOC(=O)N1CCN(C(=O)c2cc3c(-c4ccc(Cl)cc4)nn(C)c3s2)CC1` are -22.9% (active), -10.6% and -5.96%.
Consider `O=C(Nc1ccccc1F)N[C@H]1CC[C@@H](CCNS(=O)(=O)c2ccc(F)cc2)O[C@@H]1CO`, for which the GFP signal change (wild-type ribosome) was 0.53% (inactive), the OD600 change is -4.9% and the RFP signal change was found to be 0.665%.
In the same order, the values of `C=CCNC(=O)c1ccccc1NC(=O)c1ccc(Cl)c(S(=O)(=O)Nc2cccc(C)c2C)c1` are -40% (active), -4.93% and 9.21%.
In the same order, the values of `CCC(=O)N(C)C[C@@H]1Oc2cc(C#CCOC)ccc2S(=O)(=O)N([C@@H](C)CO)C[C@@H]1C` are 2.66% (inactive), 5.66% and -0.769%.
In the same order, the values of `COc1ccc(-n2cc(CN(C)Cc3n[nH]c(=O)[nH]3)c(-c3cccc(F)c3)n2)cc1` are -10.8% (inactive), -14.6% and -0.58%.
Take `COc1cc(C(=O)NCC(=O)N2CC=C(c3ccccc3)CC2)cc(OC)c1OC`: the GFP signal change (wild-type ribosome) was -28.4% (active), the OD600 change is -22% and the RFP signal change worked out at 0.011%.
In the same order, the values of `CC(=O)Nc1ccc(NC(=O)CSc2nnnn2-c2ccccc2F)cc1` are 4.89% (inactive), 2.23% and -0.743%.
For the compound `Cn1cc(C2OC(=O)c3ccccc32)c2ccccc21` (stereo not drawn), the GFP signal change (wild-type ribosome) was -10.5% (active), the OD600 change is -18.9% and the RFP signal change was -4.84%.
In the same order, the values of `COc1ccc(C#Cc2ccc([C@H]3[C@@H](CO)N4CCCCN(S(=O)(=O)c5cn(C)cn5)C[C@H]34)cc2)cc1` are -58.4% (inactive), -77.4% and -16.4%.
In the same order, the values of `O=C(C[C@@H]1CC[C@H]2[C@@H](COC[C@H](O)CN2C(=O)Nc2ccccc2)O1)NCCc1ccncc1` are 6.3% (inactive), 12.9% and -0.44%.
In the same order, the values of `CCC(=O)N1[C@@H](CO)[C@H](c2ccc(-c3cccc(F)c3)cc2)[C@@H]1CNC(C)=O` are -3.61% (inactive), 3.25% and 2.12%.
With `CCC(=O)N1CCC2(CC1)CN(Cc1ccc(Cl)cc1)[C@@H](CO)c1[nH]c3cc(OC)ccc3c12`, the GFP signal change (wild-type ribosome) was 0.255% (inactive), the OD600 change was -3.27% and the RFP signal change is 4.57%.
In the same order, the values of `COc1ccc(NC(=O)Nc2ccc3c(c2)CC(=O)N([C@H](C)CO)C[C@H](C)[C@H](CN(C)S(=O)(=O)c2ccccc2)O3)cc1` are 0.245% (inactive), -2.9% and 0.358%.
In the same order, the values of `C[C@H]1CN([C@@H](C)CO)C(=O)c2cccc(NC(=O)c3ccncc3)c2O[C@@H]1CN(C)C` are 2.69% (inactive), 14.6% and -0.879%.
On to `COc1ccc(-c2csc(Nc3cccc(C)n3)n2)cc1OC`, for which the GFP signal change (wild-type ribosome) was -3.87% (inactive), the OD600 change was -21.5% and the RFP signal change was 23%.
In the same order, the values of `Cc1ccc(C(=O)NC(=S)NCc2cccnc2)cc1` are -23.8% (inactive), -23.8% and 5.91%.
In the same order, the values of `CC(C)(C)NC(=O)NC(=O)CN1CCC(Cc2ccccc2)CC1` are -31.9% (active), -22.7% and -1.62%.
In the same order, the values of `CNC[C@H]1OCCCC[C@H](C)Oc2ccc(NC(=O)Nc3ccc(C(F)(F)F)cc3)cc2C(=O)N([C@H](C)CO)C[C@@H]1C` are -45.6% (inactive), -74.3% and -0.5%.
